Laboratory results published in the supplement of paper PMC10849652.
Targets with a hit are over-represented here; the source holds about 8,800 in all. About 0.5% of all pairs of compound and target were hits. Unmarked numbers belong to inactive results.

Experiments:
Experiment in all cases: log2 fold change, soluble protein after heating vs DMSO (PISA); higher = thermal stabilisation; K562 lysate, 10 uM; active = over 0.2 and 3.5 SD of the protein, either way, in both replicates (recomputed)
[1] = compound: C=CC(=O)N1CCC[C@@H](n2nc(-c3ccc(Oc4ccccc4)cc3)c3c(N)ncnc32)C1 [ibrutinib]
Method in brief: (§1)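 A 30 min treatment with 10 μM compound was applied to crude K562 extract at 1 mg/mL protein in PBS pH 7.4 with 1 mM MgCl2. Heating for 3 min spanned 48°C-58°C, after which aliquots were pooled, adjusted to 0.5% NP-40 at 4°C and spun at 21,000xg for 90 min. TMTpro 16plex LC-MS/MS of the supernatant, with channel sums equalised, gave values recorded as log-two fold change in thermal stability against solvent controls, from duplicates.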

[2] = compound: CC(=O)c1cnc2ccc(-c3cc(Cl)c(O)c(Cl)c3)nc2c1N[C@H]1CC[C@H](CN(C)C)CC1
Method in brief: as §1

[3] = compound: CC(C)(C)Cn1c(N)nc2ccc(-c3[nH]c(C(C)(C)C)nc3-c3ccc(F)cc3)nc21 [ralimetinib]
Method in brief: as §1

[4] = compound: CC(C)(O)CC(=O)NCCn1ccc2ncnc(Nc3ccc(Oc4cccc(C(F)(F)F)c4)c(Cl)c3)c21
Method in brief: as §1

[5] = compound: CC(C)C1=C2N=C(C=C(N2N=C1)NCC3=CC=CC=C3)NCCCCCCN
Method in brief: as §1

[6] = compound: CC1=C(C(CC(=O)N1)C2=CC=C(C=C2)C(F)(F)F)C(=O)NC3=C(C=C4C(=C3)C=NN4)F
Method in brief: as §1

[7] = compound: CC1=C(C2=C(C=C1)C(=O)C3=CC=CC=C3N2CCCN)C
Method in brief: as §1

[8] = compound: CC1=C(C=C(C=C1)NC(=O)C2=CC(=CC=C2)C(C)(C)C#N)NC3=CC4=C(C=C3)N=CN(C4=O)C
Method in brief: as §1

[9] = compound: CC1=C(C=C(C=C1)NC(=O)C2=CC(=CC=C2)N(C)C)NC(=O)C3=CC=C(C=C3)O
Method in brief: as §1

[10] = compound: CC1=CC=C(C=C1)SC2=C3C=C(SC3=CN=C2)C(=O)N
Method in brief: as §1

[11] = compound: CCCS(=O)(=O)Nc1ccc(F)c(C(=O)c2c[nH]c3ncc(-c4ccc(Cl)cc4)cc23)c1F [vemurafenib]
Method in brief: as §1

[12] = compound: CCCS(=O)(=O)Nc1ccc(F)c(C(=O)c2c[nH]c3ncc(Cl)cc23)c1F
Method in brief: as §1

[13] = compound: CCN(CCCOc1ccc2c(Nc3cc(CC(=O)Nc4cccc(F)c4)[nH]n3)ncnc2c1)CCOP(=O)(O)O [barasertib]
Method in brief: as §1

[14] = compound: CC[C@@H]1C(=O)N(C)c2cnc(Nc3ccc(C(=O)NC4CCN(C)CC4)cc3OC)nc2N1C1CCCC1
Method in brief: as §1

[15] = compound: CC[C@@H]1C(=O)N(C)c2cnc(Nc3ccc(C(=O)N[C@H]4CC[C@H](N5CCN(CC6CC6)CC5)CC4)cc3OC)nc2N1C(C)C [volasertib]
Method in brief: as §1

[16] = compound: CCn1c(C(=O)N(C2CC2)C2CC2)cc2c3c(ncn3C)c(Nc3cc(C)n(C)n3)nc21
Method in brief: as §1

[17] = compound: CCn1cc(-c2ccnc3[nH]c(-c4cccc(CN(C)C)c4)cc23)c(-c2ccc(NC(=O)N(C)C)cc2)n1
Method in brief: as §1

[18] = compound: CN1CCC(CNc2ccc3ncc(-c4cccc(OC(F)(F)F)c4)n3n2)CC1
Method in brief: as §1

[19] = compound: CN1CCN(CCOc2cc(OC3CCOCC3)c3c(Nc4c(Cl)ccc5c4OCO5)ncnc3c2)CC1 [saracatinib]
Method in brief: as §1

[20] = compound: CN1CCN(c2nc(C3=C(c4c[nH]c5ccccc45)C(=O)NC3=O)c3ccccc3n2)CC1 [sotrastaurin]
Method in brief: as §1

Sequence of UniProt P02792 (P02792 whole entry, looked up): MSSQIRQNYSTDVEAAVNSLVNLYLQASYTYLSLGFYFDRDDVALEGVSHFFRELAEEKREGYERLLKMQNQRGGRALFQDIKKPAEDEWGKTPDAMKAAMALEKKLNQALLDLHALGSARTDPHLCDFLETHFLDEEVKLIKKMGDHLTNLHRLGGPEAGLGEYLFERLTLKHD
Sequence of UniProt Q92562 (Q92562 whole entry, looked up): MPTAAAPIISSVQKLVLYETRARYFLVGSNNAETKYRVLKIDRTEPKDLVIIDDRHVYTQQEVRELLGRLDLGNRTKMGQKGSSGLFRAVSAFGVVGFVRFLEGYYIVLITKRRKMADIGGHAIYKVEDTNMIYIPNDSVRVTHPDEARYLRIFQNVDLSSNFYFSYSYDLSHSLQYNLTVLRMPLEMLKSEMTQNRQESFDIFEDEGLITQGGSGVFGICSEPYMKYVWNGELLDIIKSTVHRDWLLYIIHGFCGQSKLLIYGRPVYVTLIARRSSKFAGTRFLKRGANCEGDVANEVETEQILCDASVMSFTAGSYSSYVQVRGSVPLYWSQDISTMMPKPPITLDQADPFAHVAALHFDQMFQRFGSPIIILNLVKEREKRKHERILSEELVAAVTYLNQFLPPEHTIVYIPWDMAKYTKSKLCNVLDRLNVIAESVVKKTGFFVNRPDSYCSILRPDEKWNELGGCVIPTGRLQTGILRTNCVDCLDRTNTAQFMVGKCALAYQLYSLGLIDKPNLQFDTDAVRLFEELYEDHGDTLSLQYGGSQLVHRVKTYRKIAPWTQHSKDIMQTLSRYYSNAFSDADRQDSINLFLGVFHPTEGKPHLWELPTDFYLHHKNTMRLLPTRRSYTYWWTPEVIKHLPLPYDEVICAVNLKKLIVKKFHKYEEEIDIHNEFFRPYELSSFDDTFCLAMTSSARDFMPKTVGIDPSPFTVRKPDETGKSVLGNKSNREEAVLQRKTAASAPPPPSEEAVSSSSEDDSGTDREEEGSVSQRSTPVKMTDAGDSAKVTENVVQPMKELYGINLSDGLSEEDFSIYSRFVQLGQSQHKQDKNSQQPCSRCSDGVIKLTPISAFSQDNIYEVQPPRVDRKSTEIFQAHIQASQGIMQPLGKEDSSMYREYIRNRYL
Sequence of UniProt Q8TAG9 (Q8TAG9 whole entry, looked up): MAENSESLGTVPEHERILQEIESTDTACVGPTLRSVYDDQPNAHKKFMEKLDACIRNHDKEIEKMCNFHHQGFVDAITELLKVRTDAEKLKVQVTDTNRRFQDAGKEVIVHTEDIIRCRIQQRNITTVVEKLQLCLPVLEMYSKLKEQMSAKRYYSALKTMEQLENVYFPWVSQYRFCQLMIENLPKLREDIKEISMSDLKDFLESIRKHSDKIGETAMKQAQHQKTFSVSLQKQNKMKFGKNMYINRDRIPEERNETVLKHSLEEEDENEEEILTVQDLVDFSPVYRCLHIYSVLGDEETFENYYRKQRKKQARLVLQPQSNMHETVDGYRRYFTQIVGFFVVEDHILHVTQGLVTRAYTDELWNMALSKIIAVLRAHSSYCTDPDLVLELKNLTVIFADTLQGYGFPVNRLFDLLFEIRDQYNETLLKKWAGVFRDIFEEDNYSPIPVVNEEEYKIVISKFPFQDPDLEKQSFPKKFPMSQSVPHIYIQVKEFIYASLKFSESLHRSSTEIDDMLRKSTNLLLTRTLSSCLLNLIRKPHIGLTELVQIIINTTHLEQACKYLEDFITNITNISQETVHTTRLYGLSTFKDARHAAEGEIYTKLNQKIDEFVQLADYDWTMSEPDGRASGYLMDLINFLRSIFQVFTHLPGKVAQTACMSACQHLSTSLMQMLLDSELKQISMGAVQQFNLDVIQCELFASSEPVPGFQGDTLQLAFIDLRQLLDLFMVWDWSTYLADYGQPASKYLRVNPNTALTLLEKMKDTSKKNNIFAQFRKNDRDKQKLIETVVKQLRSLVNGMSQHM
Sequence of UniProt P11171 (P11171 whole entry, looked up): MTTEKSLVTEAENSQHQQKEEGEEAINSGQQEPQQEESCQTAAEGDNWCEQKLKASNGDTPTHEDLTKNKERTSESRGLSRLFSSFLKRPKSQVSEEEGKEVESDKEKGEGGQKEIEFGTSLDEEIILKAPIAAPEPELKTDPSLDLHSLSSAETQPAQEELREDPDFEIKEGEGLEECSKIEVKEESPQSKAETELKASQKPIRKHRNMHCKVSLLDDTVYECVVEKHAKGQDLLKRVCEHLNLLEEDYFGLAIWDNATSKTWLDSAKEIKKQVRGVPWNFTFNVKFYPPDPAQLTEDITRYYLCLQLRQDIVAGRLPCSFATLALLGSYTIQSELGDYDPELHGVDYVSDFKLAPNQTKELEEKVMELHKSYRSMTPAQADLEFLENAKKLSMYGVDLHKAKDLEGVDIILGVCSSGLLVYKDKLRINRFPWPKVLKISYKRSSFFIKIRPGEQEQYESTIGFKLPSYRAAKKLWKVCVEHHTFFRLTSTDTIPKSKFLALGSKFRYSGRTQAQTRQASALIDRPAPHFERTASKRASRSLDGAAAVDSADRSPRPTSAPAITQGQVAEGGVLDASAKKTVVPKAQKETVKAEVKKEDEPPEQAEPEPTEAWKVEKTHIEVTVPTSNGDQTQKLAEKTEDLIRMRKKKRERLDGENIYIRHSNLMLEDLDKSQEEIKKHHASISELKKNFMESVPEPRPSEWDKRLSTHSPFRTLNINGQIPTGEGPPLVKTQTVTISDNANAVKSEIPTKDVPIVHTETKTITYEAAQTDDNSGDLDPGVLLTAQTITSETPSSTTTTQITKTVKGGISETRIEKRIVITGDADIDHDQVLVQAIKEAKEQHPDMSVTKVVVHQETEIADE
Sequence of UniProt O14772 (O14772 whole entry, looked up): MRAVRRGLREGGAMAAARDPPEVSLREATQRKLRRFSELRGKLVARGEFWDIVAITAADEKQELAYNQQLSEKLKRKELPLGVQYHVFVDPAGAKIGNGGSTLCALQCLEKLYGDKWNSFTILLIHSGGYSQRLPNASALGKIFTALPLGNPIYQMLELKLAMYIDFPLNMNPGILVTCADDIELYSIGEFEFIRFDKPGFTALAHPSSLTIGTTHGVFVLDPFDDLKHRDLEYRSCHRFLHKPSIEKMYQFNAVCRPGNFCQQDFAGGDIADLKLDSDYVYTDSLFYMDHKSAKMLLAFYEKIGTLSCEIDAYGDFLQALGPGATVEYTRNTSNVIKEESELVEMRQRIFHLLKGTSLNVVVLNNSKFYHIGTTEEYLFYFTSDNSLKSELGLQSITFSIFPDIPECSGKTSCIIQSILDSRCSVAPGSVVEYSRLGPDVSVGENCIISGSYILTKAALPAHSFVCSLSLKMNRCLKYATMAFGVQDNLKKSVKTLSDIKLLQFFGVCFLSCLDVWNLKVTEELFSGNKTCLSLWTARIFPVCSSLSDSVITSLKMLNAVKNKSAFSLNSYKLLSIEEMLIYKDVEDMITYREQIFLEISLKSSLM
Sequence of UniProt P85037 (P85037 whole entry, looked up): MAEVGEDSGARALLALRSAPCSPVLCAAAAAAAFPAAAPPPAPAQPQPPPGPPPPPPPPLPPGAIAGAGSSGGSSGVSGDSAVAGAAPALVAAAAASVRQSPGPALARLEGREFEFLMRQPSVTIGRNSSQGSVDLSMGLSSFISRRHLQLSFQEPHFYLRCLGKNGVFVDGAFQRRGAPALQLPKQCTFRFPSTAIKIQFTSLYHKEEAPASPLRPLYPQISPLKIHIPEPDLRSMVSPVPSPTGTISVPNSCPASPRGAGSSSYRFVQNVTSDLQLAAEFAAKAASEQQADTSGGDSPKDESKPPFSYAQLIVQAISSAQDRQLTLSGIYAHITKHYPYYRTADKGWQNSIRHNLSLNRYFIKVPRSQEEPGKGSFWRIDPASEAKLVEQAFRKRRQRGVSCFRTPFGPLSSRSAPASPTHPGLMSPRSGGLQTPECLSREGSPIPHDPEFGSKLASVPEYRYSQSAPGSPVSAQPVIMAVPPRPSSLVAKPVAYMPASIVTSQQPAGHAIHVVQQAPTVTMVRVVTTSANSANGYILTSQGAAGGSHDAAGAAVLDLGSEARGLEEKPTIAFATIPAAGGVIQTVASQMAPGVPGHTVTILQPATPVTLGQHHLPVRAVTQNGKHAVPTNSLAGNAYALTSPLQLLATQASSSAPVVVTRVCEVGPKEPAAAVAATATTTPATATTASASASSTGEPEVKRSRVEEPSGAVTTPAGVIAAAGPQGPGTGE

**Q.** With FPGT (UniProt O14772) as the target, how does the log2 fold change [1] read?
**A.** The log2 fold change was -0.016.

**Q.** What about the log2 fold change [2] of the same target?
**A.** Its log2 fold change is -0.033.

**Q.** What about the log2 fold change [3] of the same target?
**A.** The log2 fold change was 0.005.

**Q.** And the log2 fold change [4]?
**A.** The log2 fold change was 0.011.

**Q.** And the log2 fold change [5]?
**A.** The log2 fold change was 0.014.

**Q.** And the log2 fold change [6]?
**A.** The log2 fold change was 0.009.

**Q.** And the log2 fold change [7]?
**A.** The log2 fold change was 0.029.

**Q.** What about the log2 fold change [8] of the same target?
**A.** Its log2 fold change is 0.02.

**Q.** And the log2 fold change [9]?
**A.** The log2 fold change was 0.003.

**Q.** And the log2 fold change [10]?
**A.** The log2 fold change was -0.033.

**Q.** And the log2 fold change [11]?
**A.** Its log2 fold change is -0.008.

**Q.** And the log2 fold change [12]?
**A.** Its log2 fold change is 0.011.

**Q.** What about the log2 fold change [13] of the same target?
**A.** The log2 fold change was 0.048.

**Q.** And the log2 fold change [14]?
**A.** Its log2 fold change is -0.064.

**Q.** What about the log2 fold change [15] of the same target?
**A.** The log2 fold change was -0.018.

**Q.** What about the log2 fold change [16] of the same target?
**A.** Its log2 fold change is 0.008.

**Q.** What about the log2 fold change [17] of the same target?
**A.** Its log2 fold change is 0.415 (active).

**Q.** What about the log2 fold change [18] of the same target?
**A.** Its log2 fold change is -0.054.

**Q.** And the log2 fold change [19]?
**A.** The log2 fold change was 0.017.

**Q.** What about the log2 fold change [20] of the same target?
**A.** The log2 fold change was -0.001.

**Q.** Which results are given for FIG4 (UniProt Q92562)?
**A.** log2 fold change [1]: 0.14; log2 fold change [2]: -0.07; log2 fold change [3]: -0.01; log2 fold change [4]: -0.115; log2 fold change [5]: -0.012; log2 fold change [6]: -0.248; log2 fold change [7]: 0.029; log2 fold change [8]: -0.093; log2 fold change [9]: -0.085; log2 fold change [10]: 0.012; log2 fold change [11]: 0.107; log2 fold change [12]: 0.071; log2 fold change [13]: -0.085; log2 fold change [14]: -0.201; log2 fold change [15]: -0.012; log2 fold change [16]: -0.045; log2 fold change [17]: 0.104; log2 fold change [18]: -0.012; log2 fold change [19]: 0.032; log2 fold change [20]: 0.092

**Q.** How did the log2 fold change [1] turn out when EXOC6 (UniProt Q8TAG9) was run?
**A.** Its log2 fold change is 0.

**Q.** And the log2 fold change [2]?
**A.** Its log2 fold change is 0.072.

**Q.** What about the log2 fold change [3] of the same target?
**A.** The log2 fold change was 0.034.

**Q.** What about the log2 fold change [4] of the same target?
**A.** Its log2 fold change is -0.018.

**Q.** What about the log2 fold change [5] of the same target?
**A.** Its log2 fold change is -0.049.

**Q.** What about the log2 fold change [6] of the same target?
**A.** Its log2 fold change is 0.048.

**Q.** What about the log2 fold change [7] of the same target?
**A.** Its log2 fold change is 0.049.

**Q.** And the log2 fold change [8]?
**A.** Its log2 fold change is -0.022.

**Q.** What about the log2 fold change [9] of the same target?
**A.** The log2 fold change was 0.042.

**Q.** What about the log2 fold change [10] of the same target?
**A.** The log2 fold change was 0.01.

**Q.** And the log2 fold change [11]?
**A.** Its log2 fold change is -0.041.

**Q.** What about the log2 fold change [12] of the same target?
**A.** Its log2 fold change is 0.033.

**Q.** What about the log2 fold change [13] of the same target?
**A.** Its log2 fold change is 0.032.

**Q.** What about the log2 fold change [14] of the same target?
**A.** The log2 fold change was -0.033.

**Q.** What about the log2 fold change [15] of the same target?
**A.** The log2 fold change was -0.047.

**Q.** And the log2 fold change [16]?
**A.** The log2 fold change was 0.032.

**Q.** What about the log2 fold change [17] of the same target?
**A.** The log2 fold change was -0.05.

**Q.** What about the log2 fold change [18] of the same target?
**A.** The log2 fold change was -0.075.

**Q.** What about the log2 fold change [19] of the same target?
**A.** Its log2 fold change is 0.018.

**Q.** And the log2 fold change [20]?
**A.** Its log2 fold change is 0.06.

**Q.** How did the log2 fold change [1] turn out when FOXK1 (UniProt P85037) was run?
**A.** The log2 fold change was 0.033.

**Q.** And the log2 fold change [2]?
**A.** The log2 fold change was 0.005.

**Q.** What about the log2 fold change [3] of the same target?
**A.** The log2 fold change was 0.082.

**Q.** And the log2 fold change [4]?
**A.** Its log2 fold change is 0.063.

**Q.** And the log2 fold change [5]?
**A.** The log2 fold change was -0.011.

**Q.** And the log2 fold change [6]?
**A.** Its log2 fold change is 0.018.

**Q.** And the log2 fold change [7]?
**A.** The log2 fold change was 0.007.

**Q.** What about the log2 fold change [8] of the same target?
**A.** The log2 fold change was -0.025.

**Q.** And the log2 fold change [9]?
**A.** Its log2 fold change is -0.001.

**Q.** What about the log2 fold change [10] of the same target?
**A.** Its log2 fold change is 0.011.

**Q.** And the log2 fold change [11]?
**A.** Its log2 fold change is -0.01.

**Q.** What about the log2 fold change [12] of the same target?
**A.** Its log2 fold change is 0.008.

**Q.** And the log2 fold change [13]?
**A.** Its log2 fold change is 0.025.

**Q.** What about the log2 fold change [14] of the same target?
**A.** Its log2 fold change is -0.007.

**Q.** What about the log2 fold change [15] of the same target?
**A.** The log2 fold change was -0.019.

**Q.** And the log2 fold change [16]?
**A.** The log2 fold change was 0.013.

**Q.** And the log2 fold change [17]?
**A.** Its log2 fold change is -0.014.

**Q.** What about the log2 fold change [18] of the same target?
**A.** Its log2 fold change is 0.026.

**Q.** And the log2 fold change [19]?
**A.** Its log2 fold change is 0.005.

**Q.** What about the log2 fold change [20] of the same target?
**A.** Its log2 fold change is -0.012.

**Q.** What does the source list for EPB41 (UniProt P11171)?
**A.** log2 fold change [1]: 0.01; log2 fold change [2]: 0.026; log2 fold change [3]: 0.009; log2 fold change [4]: 0.012; log2 fold change [5]: -0.003; log2 fold change [6]: -0.001; log2 fold change [7]: 0.018; log2 fold change [8]: -0.023; log2 fold change [9]: 0.01; log2 fold change [10]: 0.044; log2 fold change [11]: -0.051; log2 fold change [12]: 0.005; log2 fold change [13]: -0.009; log2 fold change [14]: -0.033; log2 fold change [15]: -0.02; log2 fold change [16]: 0.022; log2 fold change [17]: 0.026; log2 fold change [18]: -0.135; log2 fold change [19]: 0.014; log2 fold change [20]: 0.026

**Q.** With FTL (UniProt P02792) as the target, how does the log2 fold change [1] read?
**A.** Its log2 fold change is -0.026.

**Q.** And the log2 fold change [2]?
**A.** The log2 fold change was -0.025.

**Q.** And the log2 fold change [3]?
**A.** Its log2 fold change is -0.146.

**Q.** What about the log2 fold change [4] of the same target?
**A.** The log2 fold change was -0.257.

**Q.** And the log2 fold change [5]?
**A.** Its log2 fold change is 0.023.

**Q.** And the log2 fold change [6]?
**A.** The log2 fold change was 0.027.

**Q.** What about the log2 fold change [7] of the same target?
**A.** The log2 fold change was 0.041.

**Q.** What about the log2 fold change [8] of the same target?
**A.** The log2 fold change was 0.023.

**Q.** And the log2 fold change [9]?
**A.** Its log2 fold change is 0.033.

**Q.** And the log2 fold change [10]?
**A.** The log2 fold change was 0.053.

**Q.** And the log2 fold change [11]?
**A.** The log2 fold change was -0.063.

**Q.** What about the log2 fold change [12] of the same target?
**A.** Its log2 fold change is 0.047.

**Q.** And the log2 fold change [13]?
**A.** The log2 fold change was -0.005.

**Q.** And the log2 fold change [14]?
**A.** The log2 fold change was 0.03.

**Q.** What about the log2 fold change [15] of the same target?
**A.** The log2 fold change was 0.06.

**Q.** What about the log2 fold change [16] of the same target?
**A.** Its log2 fold change is -0.327.

**Q.** What about the log2 fold change [17] of the same target?
**A.** The log2 fold change was -0.041.

**Q.** What about the log2 fold change [18] of the same target?
**A.** The log2 fold change was 0.092.

**Q.** And the log2 fold change [19]?
**A.** Its log2 fold change is 0.058.

**Q.** What about the log2 fold change [20] of the same target?
**A.** The log2 fold change was 0.036.
